# An excerpt weighted towards active compounds, which were near 0.86% of everything screened.
# CDC25B-CDK2 inh – human CDC25B-CDK2/CyclinA binding inhibition | P30305+P24941 | HTRF CDC25B-CDK2/CyclinA binding, anti-His/anti-Flag; hits give high values | z-score (concentration not given with the values) | 94,000 tested, 0.72% active | AID 1259370; in the data active means z-score above about 3.2
# TAR Tat displ – HIV-1 TAR-Tat binding disruption. HIV-1 TAR RNA, Tat peptide displacement FRET; hits give high values. AID 1259389. z-score (no concentration beside the values). 100,000 tested, 0.6% active; active means z-score of 3 or more in at least 2 runs
# * hit, by the source's call; nt = not tested or not shown.
SMILES,CDC25B-CDK2 inh,TAR Tat displ
Cc1csc2nc(COc3ccccc3)cc(=O)n12,-1.2,-0.35
O=C(O)c1cc(=O)c2ccccc2[nH]1,-0.32,0.48
CCn1cnc2cc(NCc3nc4ccccc4n3C)ccc21,2.5,-0.54
Cc1noc2ncnc(Nc3ccccc3F)c12,nt,0.84
CSc1ccc(C2CC(=O)N3CN(c4cccc(C)c4)CSC3=C2C#N)cc1 (configuration not stated),8.5*,-2.6
Cc1cc(C)c(NS(=O)(=O)c2ccc3c(c2)CC(C)N3C(=O)C2CC2)c(C)c1 (configuration not stated),nt,-0.11
COc1ccc(N2C(=O)c3cccnc3C2Nc2ccccc2F)cc1 (configuration not stated),nt,0.91
C=CC1=C(C(=O)O)N2C(=O)[C@@H](NC(=O)C(=NOCC(=O)O)c3csc(N)n3)[C@H]2SC1,nt,26*
O=C(O)/C=C/C(=O)Nc1ccc2c(c1)C(=O)c1ccccc1C2=O,6.1*,nt
O=C(CC1(O)C(=O)Nc2ccc(F)cc21)c1ccccc1F (configuration not stated),nt,1.5
O=c1[nH]c2ccc(Nc3cc(N4CCOCC4)ncn3)cc2[nH]1,8.2*,0.27
Cc1c(C(=O)O)sc2ncnc(NCCCN3CCC(N4CCCCC4)CC3)c12,nt,-0.64
CSc1ccccc1C(=O)c1ccccc1C(=O)O,-1.5,nt
O=C(O)c1cc(=O)c(O)c2c(O)c(O)ccc2c1,nt,25*
COCCn1c(C)cc(C(=O)C(=O)Nc2nnc(-c3ccco3)s2)c1C,-1.6,31*
Cc1nc(-c2ccccc2)sc1C(=O)Nc1sc(C)c(C)c1C#N,-1.2,-4.2
COc1ccc([C@@H]2CC(=O)c3c(O)cc(O[C@@H]4O[C@H](CO)[C@@H](O)[C@H](O)[C@H]4OC4O[C@@H](C)[C@H](O)[C@@H](O)[C@H]4O)cc3O2)cc1O (some centres not stated),nt,4.4*
COc1cc(C(=O)Nc2ccccc2SCCC#N)cc(OC)c1OC,0.31,nt
CCCC1N=C2c3ccccc3N=C(SCC(=O)NC(C)C)N2C1=O (configuration not stated),nt,0.31
Cc1ccc(Nc2cc(C)nc(-n3cc([N+](=O)[O-])cn3)n2)c(C)c1,nt,0.93
Cc1occc1-c1nnc(SCC(=O)Nc2ccc(Cl)cc2)o1,10*,3.8
Cc1c(/C=C(\C#N)S(=O)(=O)C(C)(C)C)sc2ccccc12,-2.9,nt
N#Cc1ccc(-c2cc(C(=O)O)c3c(ccc4ccccc43)n2)cc1,12*,nt
Nc1ccccc1C(=O)NCCCn1ccnc1,-1.2,nt
COC(=O)c1sccc1NC(=O)c1cccs1,6.7*,nt
SMILES,CDC25B-CDK2 inh,TAR Tat displ
CCc1nc(OCc2ccc3c(c2)OCO3)c2oc3ccccc3c2n1,nt,2.2
Clc1ccccc1-n1ncc2c1ncn1nc(-c3ccccc3)nc21,-2.4,6.9*
O=S1(=O)N=CN(CCOc2ccc(F)cc2)c2ccccc21,nt,-0.02
N/C(=N\OC(=O)c1cccc(C(F)(F)F)n1)c1cccc(C(F)(F)F)c1,-1.3,nt
O=S(=O)(Nc1ccc(Oc2ccc(F)cc2)cc1)c1ccc(Cl)cc1,12*,nt
Cc1sc2ncnc(NCc3ccc4c(c3)OCO4)c2c1C,-2,0.1
COc1ccc(N2CSC3=C(C#N)C(c4c(OC)ccc5ccccc45)CC(=O)N3C2)cc1 (configuration not stated),6.4*,-2
COc1ccc(N2CSC3=C(C#N)C(c4c(F)cccc4Cl)CC(=O)N3C2)cc1 (configuration not stated),3.7*,-1.8
c1ccc(-n2cnc3cc(NCc4ccco4)ccc32)cc1,3.3,-0.51
Cc1ccc(C)n1-c1ccc(Br)cc1C(=O)O,-0.62,19*
Cc1cc2n(n1)CCCN2C(=O)CCC(=O)NCCc1cccs1,nt,2
CCCS(=O)(=O)N1CCN(Cc2noc(CCC(=O)N3CCC(C)CC3)n2)CC1,nt,0.17
CCn1cnc2cc(NCc3nc4ccccc4n3Cc3ccccc3)ccc21,13*,1.9
CC(C)(C)C1CCC2(CC1)NNC(=S)NN2,-2,nt
CC(C)CC1=NN(C(=O)c2ccc(N(C)C)cc2)C(O)(C(F)(F)F)C1 (configuration not stated),-1.1,nt
CCOc1cccc2c1Oc1[nH]c(-c3cc(OC)c(OC)c(OC)c3)nc(=S)c1C2,-1.4,nt
COc1ccc(CNc2c3c(nc4nncn24)CCC3)cc1,-1.6,0.54
CCN(Cc1ccccc1)C(=O)CSc1nncn2c1cc1occc12,nt,6.7*
C=CCN(C(=O)CSc1nncn2c1cc1occc12)c1ccccc1,nt,1.4
O=C(Nc1ccccc1)c1ncc[nH]1,-3.4,nt
O=C(O)CCCCCNC1CCS(=O)(=O)C1 (configuration not stated),-1,0.17
CCOc1cc(C2CC(=O)N3CN(c4ccc(OC)cc4OC)CSC3=C2C#N)ccc1O (configuration not stated),3.1*,-1.1
O=C1C[C@@H](c2ccc(O)c(O)c2)Oc2c1ccc(O[C@@H]1O[C@H](CO)[C@@H](O)[C@H](O)[C@H]1O)c2O,nt,17*
CCCCC1(C)Cc2ccccc2C(=O)N1 (configuration not stated),-0.54,1.8
Cc1ccc(CS(=O)(=O)c2ncc(Cl)c(C(=O)Oc3ccc(C)cc3)n2)cc1,-1.3,-0.27
SMILES,CDC25B-CDK2 inh,TAR Tat displ
O=C(O)COc1ccc2c(c1)C(=O)c1cc(OCC(=O)O)ccc1-2,-0.19,7.2*
CNC(=O)c1ccc2c(c1)CCN2S(=O)(=O)c1ccc(Br)cc1,-0.71,0.5
N#Cc1c(NC(=O)c2ccc(Cn3cc(Cl)cn3)o2)sc2c1CCCC2,-1.1,0.15
Cc1ncc(CO)c2c1Oc1nc(-c3ccc(F)cc3)[nH]c(=O)c1C2,-1.7,0.72
Cc1nn(Cc2cccc(Cl)c2)c(=O)c2noc(C)c12,nt,-0.13
O=c1c(NC2CCCCC2)c(-c2ccccc2)c1=O,nt,1.1
Cc1cc(=O)c2c(O)c(O)ccc2o1,-2.2,nt
COc1ccc(Nc2nc(-c3cc4c(ccc5ccccc54)oc3=O)cs2)cc1,10*,nt
CCCCC(=O)Nc1ccc2nc(NS(C)(=O)=O)sc2c1,nt,-0.5
Cc1ccc2nc3c(cc(C#N)c(=O)n3-c3ccc(C)c(Cl)c3)c(=O)n2c1,0.26,-1.5
COc1cccc(-c2nc3c(c(=O)[nH]2)Cc2cccc(OC)c2O3)c1O,0.53,12*
